# Test system: VDR:RXRa (NR concentration 270 nM, RXRa partner concentration 90 nM)
# Test: PBM binding z-score (relative to random genomic background probes); higher = stronger binding; sequences stand for … in GC…GCGATTGACAGCGTAGAATGAAGG
# Procedure: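 Protein-binding microarray (Agilent 4x180K custom design, double-stranded 60-nt probes: 5' GC cap, 34-nt variable region, 24-nt constant primer region; full probe sequence given). Purified or IVT nuclear receptor:RXRα heterodimers (3:1 NR:RXRα, mostly 270:90 nM) or homodimers were incubated for 1 h in PBS with 2% milk and no ligand, then detected with Alexa488 antibodies. Fluorescence from o1-orientation probes (~5 replicates averaged) was converted to z-scores against 500 random hg19 background probes. Variable regions are seed direct-repeat (DR0–DR5) sites, all their single-nucleotide variants and half-site ablations.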
row,Sequence,PBM binding z-score
1,AGAACGAAGGCACGCTGAGTTGATAGCAGAGTAG,-0.487
2,AGAATGAGGGCACGCTGAGTTGATAGCAGAGTAG,2.35
3,ACAGACAGGTGATGAAGGTATCTCAGGCTATCAT,-0.0743
4,CCTACTGGGCCAAAAAGGTCGTTGATGCCGATAA,2.79
5,GATACAGGGTCAGCTAGAGGCCAGAATATGGAAA,3.19
6,CCCAGTTGGTCAAGGTCACACACGCTATAGGTAC,4.58
7,CCAGACAGGTGAGAATGTAACTCAGCCTCGATTA,-0.0872
8,AGTCAAAGTTCAGGAAGAGGTAACGTAAAGCACG,2.96
9,TCTTGTAGATCAAGCAGGTTGAGAAAGCCTGAGT,0.285
10,CCTTACGGGCCAAGGTTATAGCACGGGTGGTACG,-0.139
11,CGAACTAGGTCATCCAGGCCAGTGAATACATTGA,3.97
12,GATACAGGGTCAAGCCCAGAGTACGCGTATTGAT,4.5
13,CAGCCTAGGTCAGGGCCAGTAGAGGAGGAACGTT,-0.0759
14,CCTACTGGTCCAAAAAGGTCATTGATGCCGATAA,4.99
15,GCGACTGAGGCAAAGCAGGTTACCATAAGGTTGG,-0.292
16,TTACCAAGCTGAAGGTCGTTGATCCCTCTGTAGA,0.724
17,ATCGAAAGGTCGACGATGTGAGTATACACCGTTT,2.51
18,CCTTCTGGGCCAAGGTCATTGATCAGTCAAAGCA,3.17
19,GCGACTGGGGCGTCAGCAGGTTACCATAACTTAA,-0.382
20,TCGAGTAGGTTAGTCGGGGCACTCAGCCAACATA,1.2

row,Sequence,PBM binding z-score
1,CCGACTGGGGCAAAGGTTACAATACTCAGTACGA,1.71
2,CCTACTCGGCCAAAGGTCATTGATTCCAATGCTC,4.8
3,ACTATTAGTTCACTTAGGGCAACCGATACGACGC,2.52
4,CGAACTAGGTCATCCAGGACAGGGAATACATTGA,4.1
5,CTACCAAGGTGAACAAGGTCGTAGATTACTATTC,5.56
6,ATATGTAGGTTAGCTGGGGTCATTCGGACTAGGC,6.4
7,ACTATTATTTGAGACGAGGGCAACCGATAGGTTG,1.1
8,TAGCCTAGGTCATTCAGGGTCCAGTATAGAAAGC,4.41
9,GCTTGTAGATCAAGGTTAACAAAGACTAAGCTAA,0.333
10,CCTACTGGGCCACGAACGGTCATTGATTCAGTGA,-0.227
11,AGAATGAAGTTAAGATCAGGGAAACAGAATACAT,-0.31
12,CAGACTGGGGCAAAGGTTACCATACTCAGTACGA,1.93
13,ACAGACAGGTGATAAAGGTAACTCAGGCTATCAT,0.455
14,CCTCGGAGGACAGCAGGAGGTCAGAGCTGCCAGA,1.09
15,CGAACTAGGTCACAGAGGTCAAAGTCCGTGCGTA,8.3
16,ACTATTAGTTGAGACGAGCGCAACCGATAGGTTG,-0.385
17,ACAGACTGGTGAGTGAAGGTAACTCAGCTGGACG,-0.365
18,TCATATAGGTAAATGCTAGCTGAAAGTCCGATCT,0.702
19,TCGAGTAGGTTAGTCGGGTCATTCAGCCAACATA,4.88
20,ATAGAAAGGTCGTGAGGTGAGTATACAGAAAGGC,3.63
